Screen size: about 1,400 compounds; about 560 (40%) were called active. The set was probably picked from earlier hits. Some of the results follow. Values without a mark were called inactive.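 How the source made its calls: active means mean inhibition over duplicate tests at 10 µM above 50%; inactive means the rest.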
experiment: ASC/caspase-1 reporter retest in S. cerevisiae at one dose, specificity check for NALP1 project (AID 488857); conditions: S. cerevisiae ASC/Caspase-1, beta-galactosidase luminescence, 24 h; at 10 µM; active compounds read high

Question: With CCCC(CCC)c1nc2ccncc2[nH]1 as the compound, how does the inhibition read?
Answer: The inhibition was 39.7%.

Question: For CCN(CC)c1ccc(NC(=O)Cn2cc3c(n2)CCC(C)C3)c(C)c1 (stereo not given), which inhibition is on record?
Answer: The inhibition was 51.1% (active).

Question: With COc1ccc(CC2(C)OC(c3ccc(C)cc3)=NN2C(C)=O)cc1 (stereo not given) as the compound, how does the inhibition read?
Answer: Its inhibition is 59% (active).

Question: Which inhibition does the source give for Cc1ccc(-c2csc(NC(=O)c3ccc(F)cc3)c2C(=O)O)cc1 here?
Answer: The inhibition was 93.8% (active).

Question: For CCc1ccc(S(=O)(=O)/N=C2/C=C(Sc3ncn[nH]3)C(=O)c3ccccc32)cc1, which inhibition is on record?
Answer: Its inhibition is 96% (active).

Question: For Cc1cccc(N=C2NC(=O)/C(=C\c3cccs3)S2)c1, which inhibition is on record?
Answer: The inhibition was 62.8% (active).

Question: For COc1ccc(Nc2ncccc2C(=O)NCc2ccccc2)cc1, which inhibition is on record?
Answer: Its inhibition is 67% (active).

Question: With O=C(CN1CCCCC1)Nc1cccc(Oc2ccccc2)c1 as the compound, how does the inhibition read?
Answer: Its inhibition is 38.8%.

Question: Which inhibition does the source give for O=C(O)CCCCc1nc2ccccc2s1 here?
Answer: The inhibition was 32%.

Question: With COC(=O)CCn1nnc(-c2ccc(C(C)C)cc2)n1 as the compound, how does the inhibition read?
Answer: Its inhibition is 41.2%.

Question: For O=C1C=CC(=O)N1c1ccc(OC(F)F)cc1, which inhibition is on record?
Answer: Its inhibition is 71% (active).

Question: With C/C(=N\N(C)C)C1=C(O)c2ccccc2C1=O as the compound, how does the inhibition read?
Answer: The inhibition was 32.5%.

Question: With Cc1ccc(S(=O)(=O)N(C)C)cc1NC(=O)Nc1ccccc1F as the compound, how does the inhibition read?
Answer: Its inhibition is 24.1%.

Question: For Oc1c(Cl)cc(Cl)c(Cl)c1Cc1c(O)c(Cl)cc(Cl)c1Cl, which inhibition is on record?
Answer: The inhibition was 98.4% (active).

Question: For CC(C)C(=O)N(Cc1ccccc1)c1ccccn1, which inhibition is on record?
Answer: The inhibition was 21.7%.

Question: With O=C1C(Nc2ccccc2)=C/C(=N/S(=O)(=O)c2cccs2)c2ccccc21 as the compound, how does the inhibition read?
Answer: The inhibition was 89.7% (active).

Question: Which inhibition does the source give for CC(C)c1nc2sc3c(=O)[nH]cnc3c2c2c1CCC2 here?
Answer: Its inhibition is 23.9%.

Question: With CC1CCN(Cc2ccc(-c3nn[nH]n3)cc2)CC1 as the compound, how does the inhibition read?
Answer: The inhibition was 39.5%.

Question: With Cc1ccc(C)c(NC(=O)CSc2nnc(-c3ccccc3)o2)c1 as the compound, how does the inhibition read?
Answer: Its inhibition is 45.4%.

Question: For O=C(N/N=C/c1cc2c3c(c1O)CCCN3CCC2)c1ccccc1O, which inhibition is on record?
Answer: Its inhibition is 34.8%.

Question: For Cc1ccn2cc(-c3ccc(NC(=O)c4ccco4)cc3)nc2c1, which inhibition is on record?
Answer: Its inhibition is 86.5% (active).

Question: With O=C(O)C1(c2ccccc2)CCN(S(=O)(=O)c2ccc(Br)cc2)CC1 as the compound, how does the inhibition read?
Answer: Its inhibition is 29.4%.

Question: With CN(C)CCN(C(=O)/C=C/c1cccs1)c1nc2c(F)cc(F)cc2s1 as the compound, how does the inhibition read?
Answer: The inhibition was 65.1% (active).

Question: For O=C(/C=C/Sc1ccccc1)c1ccc(Cl)cc1, which inhibition is on record?
Answer: Its inhibition is 44.6%.

Question: With CCOC(=O)c1c(C)[nH]c(N=Nc2cccc(C)c2)c1C as the compound, how does the inhibition read?
Answer: Its inhibition is 46.2%.

Question: Which inhibition does the source give for CCc1ccc(NCc2nc(-c3ccccc3)no2)cc1 here?
Answer: Its inhibition is 57.2% (active).

Question: Which inhibition does the source give for COCC(=O)OCC(=O)Nc1cc(C(C)(C)C)nn1-c1ccccc1 here?
Answer: Its inhibition is 21.4%.

Question: For Cc1cc(N/N=C/c2ccccc2)nc(NCc2ccccc2)n1, which inhibition is on record?
Answer: The inhibition was 68.2% (active).

Question: For CC(C)CC(=O)N1CCN(S(=O)(=O)c2ccccc2)CC1, which inhibition is on record?
Answer: The inhibition was 35.2%.

Question: With CCOC(=O)C1CCN(C(=O)c2cc3cc4cc(OC)ccc4nc3o2)CC1 as the compound, how does the inhibition read?
Answer: Its inhibition is 52% (active).

Question: For CN(C)CCNC(=O)COc1ccc(Cl)cc1Cl, which inhibition is on record?
Answer: Its inhibition is 28.3%.

Question: With COC(=O)/C=C\C(=O)Nc1cccc([N+](=O)[O-])c1 as the compound, how does the inhibition read?
Answer: The inhibition was 42.8%.

Question: Which inhibition does the source give for O=C(c1cnn2ccccc12)N1CCc2ccccc21 here?
Answer: Its inhibition is 57.4% (active).

Question: Which inhibition does the source give for Cc1ccc(C(=O)NCCCNc2ccc(C(F)(F)F)cc2[N+](=O)[O-])cc1 here?
Answer: Its inhibition is 46.6%.

Question: Which inhibition does the source give for Cn1nc(-c2ccccc2)c(-c2nc(-c3ccc(Cl)cc3)no2)c1Cl here?
Answer: The inhibition was 33.6%.

Question: Which inhibition does the source give for O=C(NC1CCCCC1)c1noc2c1CCCCC2 here?
Answer: Its inhibition is 71.2% (active).

Question: With O=C1C2C(C(=O)N1/N=C/c1ccc([N+](=O)[O-])o1)C1C=CC2C12CC2 (stereo not given) as the compound, how does the inhibition read?
Answer: The inhibition was 38.2%.

Question: For O=C(NN1C(=O)c2cc(Br)ccc2NC1c1cc(Br)cc(Br)c1O)c1ccncc1 (stereo not given), which inhibition is on record?
Answer: The inhibition was 76.2% (active).

Question: With O=C(CCNc1n[nH]c(=O)[nH]c1=O)N/N=C/c1ccc(C(F)(F)F)cc1 as the compound, how does the inhibition read?
Answer: Its inhibition is 23.2%.

Question: Which inhibition does the source give for CCOC(=O)c1c(C)n(C)c2ccc(OC)c(NC(=O)CN3CCN(C4CCCCC4)CC3)c12 here?
Answer: Its inhibition is 21.6%.

Question: Which inhibition does the source give for CN(C=[N+](C)C)c1cccc2c1C(=O)c1ccccc1C2=O here?
Answer: The inhibition was 42.7%.

Question: For Cc1cccc(C)c1NC(=O)C(Cl)C(=O)c1ccccc1 (stereo not given), which inhibition is on record?
Answer: Its inhibition is 2.6%.

Question: For Cc1cc(C(C)(C)C)cc(S(=O)(=O)Nc2ccc(O)c(C(=O)O)c2)c1C, which inhibition is on record?
Answer: Its inhibition is 27.8%.

Question: For CN(C)CCCN(C(=O)c1sc2ccccc2c1Cl)c1nc2ccc(F)cc2s1, which inhibition is on record?
Answer: The inhibition was 55.7% (active).

Question: For Cc1nc(-c2ccccc2)cn2c1nc1ccccc12, which inhibition is on record?
Answer: Its inhibition is 59.9% (active).

Question: For CC1CCCC(C)N1C(=O)CN1CCN(c2nc(-c3ccc(F)cc3)cs2)CC1 (stereo not given), which inhibition is on record?
Answer: The inhibition was 44.5%.

Question: With COc1ccc(OCC(O)Cn2c(=N)n(Cc3ccccc3)c3ccccc32)cc1 (stereo not given) as the compound, how does the inhibition read?
Answer: Its inhibition is 27.6%.

Question: With O=C1c2ccccc2C(O)N1c1cccnc1 (stereo not given) as the compound, how does the inhibition read?
Answer: Its inhibition is 23.4%.

Question: With CN(C)CCN(Cc1ccccc1)c1nccc(N(C)C)c1C#N as the compound, how does the inhibition read?
Answer: The inhibition was 26.8%.

Question: For Cc1ccc(C(=O)Nc2ccc3nc(C)sc3c2)s1, which inhibition is on record?
Answer: The inhibition was 87.8% (active).

Question: For CC(C)Cn1c(CN(Cc2ccccc2)Cc2ccccc2)nc2c1c(=O)n(C)c(=O)n2C, which inhibition is on record?
Answer: Its inhibition is 35.6%.

Question: For Cc1nc([N+](=O)[O-])c(Br)n1CC(=O)c1ccc(Cl)cc1, which inhibition is on record?
Answer: The inhibition was 37.6%.

Question: With CC(=O)Nc1cccc(OCCCNC(=O)C2CCC2)c1 as the compound, how does the inhibition read?
Answer: The inhibition was 39.1%.

Question: With CC1CCN(c2nc(CN3CCCCC3)nc3scc(-c4ccccc4)c23)CC1 as the compound, how does the inhibition read?
Answer: The inhibition was 65.8% (active).

Question: For CNC(CC(=O)c1ccc([N+](=O)[O-])cc1)C(Cl)(Cl)Cl (stereo not given), which inhibition is on record?
Answer: The inhibition was 69.4% (active).

Question: Which inhibition does the source give for Cc1cccc(/C(N)=N/OC(=O)c2ccc3c(c2)OCO3)c1 here?
Answer: The inhibition was 55.8% (active).

Question: With CCOC(=O)c1cnc2ccccc2c1Nc1cc(C(=O)O)ccc1C as the compound, how does the inhibition read?
Answer: Its inhibition is 28.2%.

Question: With CC(C)Oc1ccc(NC(=O)CCC(=O)O)cc1 as the compound, how does the inhibition read?
Answer: Its inhibition is 28.5%.

Question: With O=C(NC(CO)Cc1ccc([N+](=O)[O-])cc1)C(Cl)Cl (stereo not given) as the compound, how does the inhibition read?
Answer: The inhibition was 34.8%.

Question: Which inhibition does the source give for O=CC1=C(c2ccccc2)Oc2ccccc2O1 here?
Answer: The inhibition was 93.3% (active).

Question: For O=C(Nc1ccccc1)N1CCc2ccccc2C1, which inhibition is on record?
Answer: Its inhibition is 71.7% (active).

Question: Which inhibition does the source give for COc1ccc(CC(C)N2CCN(Cc3ccccc3)CC2)c(OC)c1 (stereo not given) here?
Answer: Its inhibition is 39.7%.

Question: Which inhibition does the source give for Cc1cccc2sc(N(CCCN(C)C)C(=O)c3sc4ccccc4c3Cl)nc12 here?
Answer: Its inhibition is 63.2% (active).

Question: With CC1(C)CC(=O)C2=C(C1)OC(N)=C([N+](=O)[O-])C2c1cccs1 (stereo not given) as the compound, how does the inhibition read?
Answer: The inhibition was 39.2%.

Question: Which inhibition does the source give for Nc1ccc(C(=O)c2cccs2)cc1 here?
Answer: The inhibition was 54.2% (active).
